# SW480 rerep: A quantitative high throughput screen for small molecules that induce DNA re-replication in SW480 colon adenocarcinoma cells; SW480 DNA re-replication, Hoechst DNA content imaging, 48 h; Potency, µM (doses to about 46.1 µM), for the others: at the top dose re-replication activation, hits mostly activators; hit rate 1.8% among 340,000; further: % of control where 0% means no effect; nearly all actives have a fitted effect of over 55% in size
#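 Per well, 250 cells were exposed to pinned compound for 48 hr. Nuclear DNA was visualised with Hoechst (40 min, 37 C) and total object intensity recorded by fluorescence scanning.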
# KB-V1 cytotox: qHTS assay for MDR1-selective chemotherapeutics: Primary screen using the drug-selected MDR subline cells KB-V1; hit rate 3.4% among 400,000; KB-V1 MDR cells viability, CellTiter-Glo, 72 h; Potency, µM (highest dose often 46.1 µM), hits mostly cytotoxic; further: on the % scale 0 is the no-effect control and ±100 the full control effect; nearly all actives have a fitted effect of over 60% in size
#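 KB-V1, DMEM (no phenol red) + 10% FBS; cpd pin-transferred, titration series; 72 h, 37 degrees C; CellTiter-Glo, luminescence. Data normalized, curve-fit.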
# KB-3-1 cytotox: qHTS assay for MDR1-selective chemotherapeutics: Primary screen using the parental adenocarcinoma cell KB-3-1; KB-3-1 viability, CellTiter-Glo ATP luminescence, 72 h; Potency, µM (titrated, usually from 46.1 µM), hits mostly cytotoxic; hit rate 1.4% among 400,000; AID 1347075, 2019; further: on the % scale 0 is the no-effect control and ±100 the full control effect; nearly all actives have a fitted effect of over 60% in size
#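 KB-3-1 cells, DMEM (no phenol red) + 10% FBS; compound by pin transfer, 72 h, 37 °C. Readout: CellTiter-Glo luminescence after 10 min. Data normalized, curve-fitted.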
# ELG1 repair inh: qHTS screen for small molecules that inhibit ELG1-dependent DNA repair in human embryonic kidney (HEK293T) cells expressing luciferase-tagged ELG1 | HEK293T ELG1-luciferase reporter, luminescence, 16 h; DNA damage induced by 5-fluorouridine | Potency, µM (doses to about 46.1 µM), for inactives: top-dose activity change, negative = inhibition, most hits filed as inhibitors | hit rate 2.3% among 330,000; further: on the % scale 0 is the no-effect control and ±100 the full control effect; nearly all actives have a fitted effect of over 55% in size
#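 Quantitative HTS, concentration-response format. 2,000 cells/well co-treated with 5-fluorouridine and compound, 16 hr in 5% CO2 at 37 °C; ONE-Glo luminescence read after 30 min.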
# MCF10A rereplic: A quantitative high throughput screen for small molecules that induce DNA re-replication in MCF 10a normal breast cells; hit rate 2.9% among 350,000; MCF 10A DNA re-replication, Hoechst nuclear intensity, 48 h; Potency, µM (doses to about 46.1 µM), for the others: at the highest dose activity, positive = re-replication, hits mostly activators; further: % of control where 0% means no effect; nearly all actives have a fitted effect of over 50% in size
# * = called active by the depositor; i = inactive; ? = inconclusive; nt = no result given; [ ] = remark or other dose. The list is not random: actives were taken first. Their share in the collection is about 8.1%. The call rests on the fitted dose curve; in most records, active means well fitted curve in the direction sought with a large enough effect; inconclusive means small, poorly fitted or top-dose-only effect, or another doubt; inactive means no such curve, though single readings can be large; an effect the other way counts as inactive or inconclusive. Potency means the concentration at half of the fitted maximal effect.
SMILES,SW480 rerep,KB-V1 cytotox,KB-3-1 cytotox,ELG1 repair inh,MCF10A rereplic
COc1ccc(-c2csc3ncnc(N4CCN(S(=O)(=O)c5ccc(C)cc5)CC4)c23)cc1,-408%,i,i,21µM*,22%
COc1cccc(C(=O)N/N=C(\CC(C)C)c2ccccc2)c1,6%,i,i,-12%,-3%
CS(=O)(=O)c1ccc(Cl)c(NC(=O)CCl)c1,?,21µM*,6.5µM*,?,?
Cc1cccn2c(=O)c3cc(C(=O)NC4CCCC4)c(=N)n(Cc4ccc(F)cc4)c3nc12,4.6µM*,i,i,-7%,2.3µM*
CCOC(=O)c1nnc(-c2ccc(C)cc2)nc1Oc1ccccc1Cl,?,i,i,5%,2.3µM*
Cc1cc(/C=C2/C(=N)N3C(=NC2=O)SN=C3S(C)(=O)=O)c(C)n1-c1ccc(F)cc1,-3%,i,i,?,21µM*
O=C(NCc1cccc(C(F)(F)F)c1)c1cccc(S(=O)(=O)NCc2ccccc2)c1,133%,18µM*,i,?,?
Cc1cc(C)cc(Nc2c3c(nc4ncnn24)CCC3)c1,?,2.1µM*,i,-4%,?
COc1ccccc1NC(=O)C(C)OC(=O)COc1cccc2c1OC(C)(C)C2 (stereo not drawn),-2%,i,i,-3%,-1%
CC(=O)Oc1ccc(C(=O)Nc2cc(C)ccc2NC(=O)COc2ccccc2)cc1,-4%,16µM*,i,-27%,-1%
O=C(CC(=O)c1cc(Cl)ccc1O)c1ccccc1,?,?,?,?,21µM*
CCOC(=O)c1nn(-c2ccc(OCC)cc2)c2nc(CC(C)C)c(C#N)c(=O)n12,4%,?,i,0%,-1%
O=C1CCSC2=C1SCc1sccc12,nt,i,i,nt,nt
O=C(Cc1cccs1)Nc1cccc(C(=O)Nc2ccco2)c1,-3%[9.22 µM],?,?,1%,1%
COc1ccc(S(=O)(=O)N2CCOCC2)cc1NC(=O)COC(=O)c1[nH]c(C)c(C(C)=O)c1C,6%,i,i,?,12%
CCNc1nc(N)c(C(=O)C23CC4CC(CC(C4)C2)C3)s1,21%,i,i,-12%,0%
CCn1cc(C2=NC(CCSC)CO2)c2ccccc21 (stereo not drawn),-3%,i,i,9%,-1%
CCCN1C=CC(=C2C(=O)c3ccccc3C2=O)C=C1,-7%,2.9µM*,?,?,15%
COc1ccc(CCNC(=S)N2CCC(C(=O)c3ccc(F)cc3)CC2)cc1OC,-15%,4.1µM*,?,9.2µM*,-1%
Cc1cc(C)cc(NS(=O)(=O)c2ccc(NC(=S)NC(=O)c3ccc(Br)o3)cc2)c1,4%,18µM*,?,?,-6%
